Hit rate of the full screen: of about 5,500 compounds, about 2,000 (36%) were called active. Roughly 18% stayed inconclusive and do not appear here. Cut-off read from the data, not from the text of the source: active = normalized growth mostly below about 0.91 (no sharp cut-off); inconclusive = no clear call, values can overlap the other calls; inactive = mostly above about 0.92. This is one part of the list.
Assay: chemical genetic growth profiling, strain panel (AID 1159580);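 note: tested at 20 µM; growth read once vehicle control cultures reached saturation at 30 °C; 1 = growth at the plate median or of vehicle wells; lower values mean less growth of the strain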
Details: growth OD

Measured: normalized growth

COc1cc(O)c2c(c1)C(=O)c1cc(C)cc(O)c1C2=O
inactive: S. cerevisiae deletion strains, locus YJR075W, strain HOC1, stronger effect = lower value 1 | S. cerevisiae deletion strains, locus YKL009W, strain mrt4, stronger effect = lower value 0.921 | S. cerevisiae deletion strains, locus YKL068W, stronger effect = lower value 1.01 | S. cerevisiae deletion strains, locus YKL085W, strain MDH1 (second series), stronger effect = lower value 0.98 | S. cerevisiae deletion strains, locus YKL085W, strain MDH1, stronger effect = lower value 0.98 | S. cerevisiae deletion strains, locus YKL160W, strain elf1, stronger effect = lower value 0.997 | S. cerevisiae deletion strains, locus YKL190W, strain CNB1, stronger effect = lower value 1.02 | S. cerevisiae deletion strains, locus YKR001C, strain vps1, stronger effect = lower value 1.02 | S. cerevisiae deletion strains, locus YKR026C, strain gcn3, stronger effect = lower value 0.997 | S. cerevisiae deletion strains, locus YKR091W, strain srl3, stronger effect = lower value 0.981 | S. cerevisiae deletion strains, locus YLL001W, strain dnm1, stronger effect = lower value 0.994 | S. cerevisiae deletion strains, locus YLL026W, stronger effect = lower value 0.995 | S. cerevisiae deletion strains, locus YLL041C, strain sdh2, stronger effect = lower value 0.988 | S. cerevisiae deletion strains, locus YLR027C, strain aat2, stronger effect = lower value 0.986 | S. cerevisiae deletion strains, locus YLR039C, strain RIC1, stronger effect = lower value 0.846 | S. cerevisiae deletion strains, locus YLR058C, strain SHM2, stronger effect = lower value 1 | S. cerevisiae deletion strains, locus YLR102C, strain apc9, stronger effect = lower value 0.997 | S. cerevisiae deletion strains, locus YLR113W, strain HOG1, stronger effect = lower value 0.979 | S. cerevisiae deletion strains, locus YLR221C, strain rsa3, stronger effect = lower value 0.995 | S. cerevisiae deletion strains, locus YLR258W, strain gsy2, stronger effect = lower value 0.978 | S. cerevisiae deletion strains, locus YLR262C, strain YPT6, stronger effect = lower value 0.884 | S. cerevisiae deletion strains, locus YLR268W, strain sec22, stronger effect = lower value 0.924 | S. cerevisiae deletion strains, locus YLR320W, strain mms22, stronger effect = lower value 0.962 | S. cerevisiae deletion strains, locus YLR330W, strain CHS5, stronger effect = lower value 1.01 | S. cerevisiae deletion strains, locus YLR342W, strain FKS1 (second series), stronger effect = lower value 1.02 | S. cerevisiae deletion strains, locus YLR342W, strain FKS1, stronger effect = lower value 0.994 | S. cerevisiae deletion strains, locus YLR357W, strain rsc2, stronger effect = lower value 0.945 | S. cerevisiae deletion strains, locus YLR370C, strain arc18, stronger effect = lower value 0.986 | S. cerevisiae deletion strains, locus YLR371W, strain rom2, stronger effect = lower value 1 | S. cerevisiae deletion strains, locus YLR384C, strain iki3, stronger effect = lower value 0.977 | S. cerevisiae deletion strains, locus YLR418C, strain cdc73, stronger effect = lower value 1 | S. cerevisiae deletion strains, locus YML016C, strain PPZ1, stronger effect = lower value 1.01 | S. cerevisiae deletion strains, locus YML120C, strain ndi1, stronger effect = lower value 1 | S. cerevisiae deletion strains, locus YML124C, strain tub3, stronger effect = lower value 1 | S. cerevisiae deletion strains, locus YMR058W, strain fet3, stronger effect = lower value 1.01 | S. cerevisiae deletion strains, locus YMR078C, strain ctf18, stronger effect = lower value 0.982 | S. cerevisiae deletion strains, locus YMR125W, strain sto1, stronger effect = lower value 0.995 | S. cerevisiae deletion strains, locus YMR129W, stronger effect = lower value 0.992 | S. cerevisiae deletion strains, locus YMR205C, strain PFK2, stronger effect = lower value 0.97 | S. cerevisiae deletion strains, locus YMR223W, strain ubp8, stronger effect = lower value 0.974 | S. cerevisiae deletion strains, locus YMR231W, strain pep5, stronger effect = lower value 0.979 | S. cerevisiae deletion strains, locus YMR263W, strain SAP30, stronger effect = lower value 1.01 | S. cerevisiae deletion strains, locus YMR307W, strain GAS1, stronger effect = lower value 0.931 | S. cerevisiae deletion strains, locus YNL067W, strain RPL9B, stronger effect = lower value 0.989 | S. cerevisiae deletion strains, locus YNL071W, strain lat1, stronger effect = lower value 0.998 | S. cerevisiae deletion strains, locus YNL128W, strain TEP1, stronger effect = lower value 1.02 | S. cerevisiae deletion strains, locus YNL153C, strain GIM3, stronger effect = lower value 1 | S. cerevisiae deletion strains, locus YNL183C, strain NPR1, stronger effect = lower value 0.99 | S. cerevisiae deletion strains, locus YNL209W, strain ssb2, stronger effect = lower value 0.985 | S. cerevisiae deletion strains, locus YNL233W, strain BNI4, stronger effect = lower value 0.986 | S. cerevisiae deletion strains, locus YNL248C, strain rpa49, stronger effect = lower value 0.987 | S. cerevisiae deletion strains, locus YNL271C, strain bni1, stronger effect = lower value 0.996 | S. cerevisiae deletion strains, locus YNL298W, strain CLA4, stronger effect = lower value 0.91 | S. cerevisiae deletion strains, locus YNL322C, strain KRE1 (second series), stronger effect = lower value 0.974 | S. cerevisiae deletion strains, locus YNL322C, strain KRE1, stronger effect = lower value 1.01 | S. cerevisiae deletion strains, locus YNR049C, strain mso1, stronger effect = lower value 0.987 | S. cerevisiae deletion strains, locus YNR052C, strain pop2, stronger effect = lower value 0.992 | S. cerevisiae deletion strains, locus YOL006C, strain TOP1, stronger effect = lower value 0.775 | S. cerevisiae deletion strains, locus YOL012C, strain htz1 1.44 | S. cerevisiae deletion strains, locus YOL147C, strain pex11, stronger effect = lower value 1.02 | S. cerevisiae deletion strains, locus YOR001W, strain rrp6, stronger effect = lower value 1.01 | S. cerevisiae deletion strains, locus YOR061W, strain CKA2, stronger effect = lower value 1 | S. cerevisiae deletion strains, locus YOR070C, strain gyp1, stronger effect = lower value 0.979 | S. cerevisiae deletion strains, locus YOR080W, strain dia2, stronger effect = lower value 0.978 | S. cerevisiae deletion strains, locus YOR083W, strain WHI5, stronger effect = lower value 0.984 | S. cerevisiae deletion strains, locus YOR106W, strain vam3, stronger effect = lower value 0.991 | S. cerevisiae deletion strains, locus YOR136W, strain idh2, stronger effect = lower value 0.997 | S. cerevisiae deletion strains, locus YOR144C, strain elg1, stronger effect = lower value 1 | S. cerevisiae deletion strains, locus YOR184W, strain ser1, stronger effect = lower value 0.971 | S. cerevisiae deletion strains, locus YOR231W, strain MKK1, stronger effect = lower value 1.02 | S. cerevisiae deletion strains, locus YOR265W, strain rbl2, stronger effect = lower value 0.983 | S. cerevisiae deletion strains, locus YOR270C, strain vph1, stronger effect = lower value 0.978 | S. cerevisiae deletion strains, locus YOR290C, strain snf2, stronger effect = lower value 0.93 | S. cerevisiae deletion strains, locus YOR316C, strain cot1, stronger effect = lower value 1 | S. cerevisiae deletion strains, locus YPL051W, strain arl3, stronger effect = lower value 0.939 | S. cerevisiae deletion strains, locus YPL055C, strain LGE1, stronger effect = lower value 0.999 | S. cerevisiae deletion strains, locus YPL078C, strain atp4, stronger effect = lower value 1 | S. cerevisiae deletion strains, locus YPL106C, strain sse1, stronger effect = lower value 0.973 | S. cerevisiae deletion strains, locus YPL240C, strain hsp82, stronger effect = lower value 0.98 | S. cerevisiae deletion strains, locus YPL256C, strain CLN2, stronger effect = lower value 1.03 | S. cerevisiae deletion strains, locus YPR119W, strain clb2, stronger effect = lower value 0.984 | S. cerevisiae deletion strains, locus YPR141C, strain kar3, stronger effect = lower value 1.01 | S. cerevisiae deletion strains, locus YPR163C, strain tif3, stronger effect = lower value 0.949 | S. cerevisiae deletion strains, locus YPR167C, strain met16, stronger effect = lower value 0.999 | S. cerevisiae deletion strains, strain wtn01, stronger effect = lower value 0.995 | S. cerevisiae strains, strain wild type, stronger effect = lower value 1.01
active: S. cerevisiae deletion strains, locus YLR262C, strain YPT6 (second series), stronger effect = lower value 0.845 | S. cerevisiae deletion strains, locus YML032C, strain rad52, stronger effect = lower value 0.812 | S. cerevisiae deletion strains, locus YNL250W, strain rad50, stronger effect = lower value 0.834 | S. cerevisiae deletion strains, locus YNL307C, strain MCK1, stronger effect = lower value 0.862 | S. cerevisiae deletion strains, locus YOR069W, strain VPS5, stronger effect = lower value 1.12 [resistant]
